Compound activity (PubChem BioAssay)
Abeta yeast res = compounds reversing amyloid beta toxicity in yeast. yeast expressing A-beta42, growth rescue, OD600, 48 h; response scale: 0% DMSO, 100% iron-clioquinol control. Potency, µM (series often up to 46.1 µM), hits mostly activators. 410,000 tested, 0.063% active; further: nearly all actives have a fitted effect of over 55% in size
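Growth rescue measured by 600 nm absorbance after 48 h yeast culture at 30 C with compound. Values normalized between DMSO and an equimolar ferric chloride plus clioquinol control.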
A-T KAP1 phos = potential ataxia-telangiectasia treatments restoring KAP-1 phosphorylation. F2112 A-T fibroblasts, KAP-1 phosphorylation AlphaLISA; neocarzinostatin DNA damage 30 min before lysis. Potency, µM (highest dose often 57.5 µM), inactives show at the top dose activation, hits mostly activators. 320,000 tested, 0.19% active; further: % of control where 0% means no effect; nearly all actives have a fitted effect of over 45% in size
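hTERT-immortalized A-T patient fibroblasts (F2112), 500 cells/well in OPTI-MEM, 1% FBS, got compounds for 60 min, then NCS for 30 min at 37C. Lysates were then assayed for phospho-KAP-1 by AlphaLISA (anti-pKAP1 donor, anti-KAP1 acceptor beads), 6 hr at 25C.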
FUS suppressor = FUS proteinopathy suppression in yeast. Potency, µM (titrated, usually from 76.6 µM), actives largely listed as activators. S. cerevisiae FUS-expressing, growth rescue, OD600, 24 h. 390,000 tested, 0.24% active. AID 1347120;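 further: plate controls were DMSO vehicle for no effect and reference control for full effect; nearly all actives have a fitted effect of over 55% in size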
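Galactose (2%) drives FUS expression in yeast precultured in raffinose; seeding density OD 0.005. Test compounds incubated 24hr at 30C and 99% humidity before absorbance at 600 nm was measured.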
Mito fusion yeast = mitochondrial division inhibition or fusion activation. 320,000 tested, 0.23% active. S. cerevisiae fusion-defective mutant growth rescue, CellTiterGlo 48 h. Potency, µM (doses to about 46.1 µM), inactives show at the highest dose growth rescue (activation), hits mostly activators. AID 485298; further: % of control where 0% means no effect; nearly all actives have a fitted effect of over 45% in size
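Growth-rescue viability read-out: after 48 h at the non-permissive 37C in glycerol/ethanol YPEG, yeast mitochondrial fusion mutants are measured by CellTiterGlo luminescence; compounds (23 nl pinned per well) restoring growth score as division inhibitors or fusion activators.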
TDP43 rescue = rescues yeast growth from TDP-43 toxicity | TDP-43 expressing yeast growth rescue, BacTiter-Glo, 24 h | Potency, µM (titrated, usually from 46.1 µM), for the others: at the highest dose growth rescue (activation), usual class: activators | 410,000 tested, 1.8% active; further: % of control where 0% means no effect; nearly all actives have a fitted effect of over 50% in size
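Galactose-induced TDP-43 yeast, OD600=0.02, compound pinned; 24 hr, 30 deg C; BacTiter-Glo luminescence for growth. Inhibitors of TDP-43 toxicity read as activators.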
aSyn yeast inh = inhibitors of alpha-synuclein toxicity in yeast; 370,000 tested, 0.14% active; AID 652106; Yeast expressing alpha-synuclein, growth rescue, BacTiter-Glo, 24 h; Potency, µM (top dose mostly 46.1 µM), inactives show at the top dose growth rescue (activation), most hits filed as activators; further: % of control where 0% means no effect; nearly all actives have a fitted effect of over 65% in size
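Readout is rescue of growth in alpha-synuclein-expressing yeast, so inhibitors of toxicity appear as activators. Growth after 24 hr at 30 deg C in galactose medium is quantified by luminescence.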
The depositor's hits bear a star; i = inactive; u = inconclusive; x = no result shown; ! = not active in a repeat. A selection: hits, their analogues and other compounds. The true share with any hit is near 2.4%. The call rests on the fitted dose curve; in most records, active means well fitted curve in the direction sought with a large enough effect; inconclusive means small, poorly fitted or top-dose-only effect, or another doubt; inactive means no such curve, though single readings can be large; an effect the other way counts as inactive or inconclusive. Potency means the concentration at half of the fitted maximal effect.

SMILES | Abeta yeast res | A-T KAP1 phos | FUS suppressor | Mito fusion yeast | TDP43 rescue | aSyn yeast inh
CC(=O)OC[C@]12CC[C@H]3[C@@](C)(CC[C@H]4C(C)(C)CCC[C@]34C)[C@@H]1C[C@H](C1=CC(=O)O[C@@H]1OC(C)=O)O2 | x | 40µM* | x | x | x | x
COc1ccc(NC(=O)CSc2ncnc3scc(-c4ccc(C)cc4)c23)cc1OC | x | x | i | x | x | x
Cc1ccccc1NC1=C(Cl)C(=O)OC1OC(=O)c1ccccc1C (stereo not drawn) | i | 3% | i | -1% | 20µM* | 6%
COC(=O)c1ccc(-n2c(C)cc(C(=O)CSc3cccc[n+]3[O-])c2C)cc1 | i | 1% | i | -8% | 14µM* | u
CCc1c(C)nc2nncn2c1Nc1ccc(C(C)C)cc1 | i | x | i | x | 13µM* | x
Cc1ccc(CN(C(=O)c2ccccc2Br)C2CCS(=O)(=O)C2)o1 (stereo not drawn) | i | x | i | x | 28% | x
Cc1cccc(NC(=O)c2ccc([N+](=O)[O-])s2)c1C | u | 11% | i | 4% | 11µM* | 2%
COc1ccc([C@H]2OC(=O)C[C@@H]2C(=O)N2CCN(c3ccccc3Cl)CC2)cc1OC | x | x | i | x | x | x
CCOc1cc(C)c(C(C)C)cc1S(=O)(=O)n1ccnc1CC | i | x | i | x | 20µM* | x
Cc1c(Cl)cccc1NC(=S)NCCc1ccc(F)cc1 | u | 5% | i | -8% | u | -14%
Cc1ccc(CSCC(=O)N2CCN(c3cc(Cl)ccc3C)CC2)cc1 | i | x | i | x | 18µM* | x
CCC(=O)Nc1cc(C(=O)OC(C(=O)c2ccc(C)c(C)c2)c2ccccc2)ccc1C (stereo not drawn) | i | -2% | 10µM* | 3% | 0% | -1%
CCc1ccccc1NC(=O)CSc1nc2ccccc2nc1Cc1cccc(OC)c1 | i | x | i | x | 0% | x
CC(C)CN1C(=O)C[C@@]2(C(=O)N(C)c3ccc(NS(=O)(=O)C4CC4)cc32)C1c1ccccc1 (stereo partly drawn) | x | x | i | x | x | x
COc1ccc(-c2csc(Nc3ccccc3)n2)cc1 | u | 2% | i | -3% | 10µM* | -27%
O=C(CNC(=O)c1ccccc1)N=Nc1c(O)[nH]c2ccc(Br)cc12 | i | -6% | i | 6% | 0% | 1%
O=[N+]([O-])c1ccc(N2CCN(C(=S)NCc3ccc(Cl)cc3)CC2)cc1 | 5.6µM* | 2% | i | -20% | u | 23%
CC1C(=O)Nc2ccccc2N1C(=O)C1CC1 (stereo not drawn) | i | x | i | -2% | -12% | -3%
Cn1cccc1CNC(=O)Nc1ccc(Cl)cc1 | i | -2% | u | -3% | -6% | -13%
COc1ccc(OC)c(NC(=O)c2cc(-c3cc(Cl)ccc3O)n[nH]2)c1 | i | 14% | i | 4% | 24% | 4%
CCCCCN(C(=O)CCC(=O)OC(C)C(=O)NCc1ccccc1)c1c(N)n(CCCC)c(=O)[nH]c1=O (stereo not drawn) | i | 8% | i | -6% | -9% | -5%
COc1ccc(/C=C2/SC(=S)N(Cc3ccccc3)C2=O)cc1O | i | 40µM* | i | 7% | 10% | 22%
Cc1c(OC(C)C(=O)N[C@H](C(=O)O)c2ccccc2)ccc2c3c(c(=O)oc12)CCCC3 (stereo partly drawn) | i | 6% | i | 0% | -9% | -1%
CC(C)C(=O)N1CC[C@H]2[C@H](CCCN2Cc2ccc(F)cc2)C1 | x | x | i | x | x | x
Cc1ccc(Sc2ccc(/C=N/O)cc2[N+](=O)[O-])cc1 | i | x | i | 23% | u | 1%
SMILES | Abeta yeast res | A-T KAP1 phos | FUS suppressor | Mito fusion yeast | TDP43 rescue | aSyn yeast inh
COC(=O)[C@H](CC(C)C)N1Cc2nnn(CC3CCCCC3)c2-c2cc(F)ccc2S1(=O)=O | x | x | i | x | x | x
Cc1ccc2cc3cc(C(=O)N4CCN(C(=O)c5ccco5)CC4)sc3nc2c1 | i | -2% | i | 2% | 13µM* | -1%
Cc1nc(Cl)sc1C(=O)Nc1ccc(F)cc1 | i | x | i | x | 3% | -2%
CCOc1ccc(C(=O)c2cn(Cc3ccccc3)c3c(F)cc(F)cc3c2=O)cc1 | i | x | i | x | 2% | x
N=C(N)Sc1nc(N2CCCCC2)nc(N2CCCCC2)n1 | i | -1% | x | -12% | -1% | -1%
O=C(CCc1ccccc1)Nc1ccccc1[N+](=O)[O-] | i | -7% | i | 2% | u | 0%
Cc1ccc2cc3cc(C(=O)N4CCN(Cc5ccccc5)CC4)sc3nc2c1 | i | 13% | i | -2% | 16% | 0%
Oc1ccccc1C1=NN(c2ccccc2)C(c2ccc(F)cc2)C1 (stereo not drawn) | i | 11% | i | -27% | -9% | 13%
Cc1cccc(N2CCN(C(=O)C(C)n3nc(C)n4c(cc5occc54)c3=O)CC2)c1C (stereo not drawn) | i | x | i | -4% | 22µM*! | 6%
CCCCCCCCCCOC(=O)Cn1c(COc2ccccc2C)[n+](C)c2ccccc21 | i | -1% | 40µM* | -28% | x | -52%
COc1ccc(CCn2c3c(c(=O)[nH]c2=O)C(NC(=O)c2ccccc2F)(C(F)(F)F)C(=O)N3)cc1OC (stereo not drawn) | i | x | i | x | 11% | x
Cc1ccc(C)c(S(=O)(=O)NCCc2csc(-c3ccc(Cl)cc3)n2)c1 | i | x | i | x | 22µM* | x
COc1ccc(-n2c(COc3ccccc3)nnc2SCC(=O)Nc2ccc3c(c2)OCCO3)cc1 | x | x | i | x | x | x
CN(CC(=O)Nc1ccc(Br)cc1)S(=O)(=O)c1cccc2nsnc12 | i | x | i | x | 22µM* | x
Cc1cc(C)c(C)c(S(=O)(=O)ON2C(=O)c3ccccc3C2=O)c1C | i | 0% | x | 1% | 5.6µM* | 16%
